Here are results for 14 molecules from PubChem BioAssay.

One may read the inhibition as the change of the read-out against control, counted positive when it falls.

Activity calls are given as the source filed them.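 How the source made its calls, unless noted: active means compounds that lower viability of the colon cancer cells in the luminescence readout, with no numeric limit stated; inactive means the rest.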

Assay [1] in a line: stimulators of insulin release from INS-1E, primary screen, cell-based, 5 mM glucose, NPC library (AID 1117329;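 active means compound raises insulin release from rat beta cells at 5 mM glucose, no numeric limit stated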). The following applies: rat INS-1E insulin secretion, at 10 µM, stronger effect = higher value.
A short description of assay [2]: growth inhibition of GSK3B-pretreated HCT116 cells – cell-based, CellTiter-Glo, 0.2 to 20 µM (AID 1117336;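 active means compounds lowering colon cancer cell viability after pretreatment blocking the GSK3B kinase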). Conditions: HCT116 viability after GSK3B inhibitor, at 20 µM, stronger effect = higher value.
The nature of assay [3]: inhibition of endothelial tube formation, primary screen, imaging, VEGF stimulated, CD31 staining, tube area, NPC library (AID 1117340;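 active means compound that reduces growth-factor-driven endothelial tube area in a mixed cell culture, no cutoff stated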). Conditions: VEGF-stimulated ADSC/ECFC co-culture, at 10 µM, stronger effect = higher value.
Assay [4] in a line: glucagon-like peptide 1 release enhancers, primary assay, NCI-H716 cell line, NPC library (AID 1117341;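 active means compound raises GLP1 secretion from the human gut endocrine cells, with no numeric limit stated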). Conditions: NCI-H716 cells, at 10 µM, stronger effect = higher value.
The nature of assay [5]: HCT116 colon cancer cell growth inhibition, primary screen, CellTiter-Glo luminescence, NPC library (AID 1117342;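 active means compounds that lower survival of HCT116 colon cancer cells in the luminescence readout, no numeric limit stated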). The following applies: at 20 µM (top of the series).
Assay [6] can be described thus: CellTiter-Glo luminescent readout of SW480 viability loss, NPC library primary (AID 1117343). Conditions: CellTiter-Glo luminescence; at 20 µM (top of the series). For orientation: ATP-based viability assays read luminescence as a measure of living cells.
Assay [7] is described as follows: decreased DLD-1 cellular survival, CellTiter-Glo luminescent readout, NPC compound collection, primary HTS (AID 1117346;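 active means compounds that lower survival of DLD-1 colon cancer cells in the luminescence readout, no cutoff given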). The following applies: DLD-1 viability, CellTiter-Glo luminescence; at 20 µM (top of the series).
Assay [8] concerns the target 6-phosphogluconate dehydrogenase, decarboxylating (Homo sapiens) (UniProt P52209). The experiment in a line: 6PGD enzyme inhibitors, primary screen, biochemical, human, recombinant enzyme, NADPH absorbance (AID 1159550;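 active means at least 20% inhibition of 6-phosphogluconate dehydrogenase activity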). Conditions: recombinant 6PGD, NADPH absorbance 341 nm; at 10 µM; stronger effect = higher value.
Assay [9] is described as follows: differential killing of epithelial or mesenchymal cells, primary screen, imaging, PC-3E GFP, TEM4-18 mCherry, co-culture (AID 1345086;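 active means compounds killing one labelled cell type while sparing the other, by normalised counts and ratio limits, not self-fluorescent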;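 on all read-outs here: cells exposed to compound for 72 h before imaging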;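 on red/green cell ratio (normalised): normalised mesenchymal count divided by normalised epithelial count so high means epithelial killing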). Conditions: imaging cell counts, at 1 µM; for red/green cell ratio (normalised): actives lie on both sides, counts scaled to control wells, 1 = unselective.
Setting [10] is: measured here: epithelial PC-3E GFP cell survival.
Setting [11] is: measured here: mesenchymal TEM4-18 mCherry cell survival.

6-phosphogluconate dehydrogenase, decarboxylating (Homo sapiens), sequence (P52209 whole entry, looked up): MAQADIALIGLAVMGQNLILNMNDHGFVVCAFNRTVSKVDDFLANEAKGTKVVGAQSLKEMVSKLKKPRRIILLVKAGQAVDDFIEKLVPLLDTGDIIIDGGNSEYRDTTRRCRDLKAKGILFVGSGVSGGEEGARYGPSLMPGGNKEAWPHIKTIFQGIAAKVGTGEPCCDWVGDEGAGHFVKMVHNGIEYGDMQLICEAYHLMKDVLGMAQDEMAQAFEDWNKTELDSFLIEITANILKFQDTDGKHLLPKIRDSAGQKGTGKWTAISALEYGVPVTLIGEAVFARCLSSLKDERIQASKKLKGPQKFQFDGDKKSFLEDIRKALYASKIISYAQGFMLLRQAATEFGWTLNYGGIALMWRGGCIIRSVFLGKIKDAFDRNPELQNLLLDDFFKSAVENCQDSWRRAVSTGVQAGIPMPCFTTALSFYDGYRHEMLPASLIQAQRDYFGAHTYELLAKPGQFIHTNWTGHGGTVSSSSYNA

On to `NC(=O)c1ccc([N+](=O)[O-])cc1Cl`, for which the insulin secretion stimulation in assay [1] is -2.1% (inactive). The viability decrease in assay [2] was -0.35% (inactive). Moreover, in assay [3], the tube area decrease is -35.4% (inactive). Further, the GLP1 secretion stimulation in assay [4] is 0% (inactive). The inhibition of viability in [5] is 42.7% (inactive). The viability decrease (inhibition) in assay [6] was 32.9% (inactive); in assay [7], 3.8% (inactive). Moreover, the inhibition in assay [8] is 10.9% (inactive). Moreover, the red/green cell ratio (normalised) in assay [9] was 1.37 (inactive). Also, the normalised cell number came to 0.87 in assay [9] (setting [10]) and 1.19 in assay [9] (setting [11]).
Turning to `CCCCCC(C)N` (centres undefined), in [1], the insulin secretion stimulation was 3.3% (inactive). Further, the viability decrease in [2] is 11.8% (inactive). In addition, in assay [3], the tube area decrease was 4.3% (inactive). For the same molecule, the GLP1 secretion stimulation in [4] was 0% (inactive). Besides, in assay [5], the inhibition of viability is -3.73% (inactive). Further, the figures for the viability decrease (inhibition) in assay [6] and in assay [7] were -37.6% (inactive) and 1.5% (inactive), respectively. In addition, in [8], the inhibition was -7.17% (inactive). Besides, in [9], the red/green cell ratio (normalised) was 1.26 (inactive). Further, the normalised cell number in assay [9] (setting [10]) came to 0.94; in assay [9] (setting [11]), 1.18.
Turning to `CCN(CC)C(C)CN1c2ccccc2Sc2ccccc21` (centres undefined), in assay [1], the insulin secretion stimulation is 7.3% (active). In addition, in [2], the viability decrease is -28.5% (inactive). Also, the tube area decrease in [3] is 25% (inactive). Moreover, the GLP1 secretion stimulation in assay [4] is 4.8% (inactive). For the same molecule, the inhibition of viability in assay [5] was 69.2% (active). Besides, the viability decrease (inhibition) was 109% (active) in assay [6] and 76.9% (active) in [7]. Moreover, the inhibition in [8] is -5.57% (inactive). In [9], the red/green cell ratio (normalised) is 0.85 (inactive). Besides, the normalised cell number in [9] (setting [10]) came to 1.09; in assay [9] (setting [11]) it was 0.92.
Regarding `NC(N)=NS(=O)(=O)c1ccc(N)cc1`, the insulin secretion stimulation in assay [1] was -1.4% (inactive). The viability decrease in assay [2] is 7.4% (inactive). Also, in [3], the tube area decrease is -2.9% (inactive). The GLP1 secretion stimulation in [4] is 0.9% (inactive). Further, in [5], the inhibition of viability is -10.1% (inactive). Besides, the viability decrease (inhibition) in assay [6] was 54.6% (active); in assay [7], 5.6% (inactive). Moreover, the inhibition in assay [8] is -6% (inactive). Besides, the red/green cell ratio (normalised) in assay [9] was 1.03 (inactive). For the same molecule, the normalised cell number turned out to be 0.95 in [9] (setting [10]) and 0.98 in [9] (setting [11]).
With `CCCCC1(COC(=O)CCC(=O)O)C(=O)N(c2ccccc2)N(c2ccccc2)C1=O`, the insulin secretion stimulation in [1] is 2.3% (inactive). Also, the viability decrease in [2] was 10.8% (inactive). Moreover, in assay [3], the tube area decrease is -1.7% (inactive). The GLP1 secretion stimulation in [4] is -1.7% (inactive). In addition, the inhibition of viability in assay [5] was 0.4% (inactive). For the same molecule, the viability decrease (inhibition) in assay [6] was -17.1% (inactive); in [7] it was 9.4% (inactive). Further, the inhibition in assay [8] was -3.37% (inactive). In addition, the red/green cell ratio (normalised) in assay [9] was 0.91 (inactive). Moreover, the normalised cell number in assay [9] (setting [10]) was 0.96; in [9] (setting [11]), 0.87.
As for `Cc1c(N(C)C)c(=O)n(-c2ccccc2)n1C`, the insulin secretion stimulation in assay [1] is 0.4% (inactive). In addition, the viability decrease in assay [2] was -152% (inactive). Further, the tube area decrease in assay [3] is 8.4% (inactive). Besides, the GLP1 secretion stimulation in assay [4] was -1.9% (inactive). Besides, the inhibition of viability in assay [5] was -13.5% (inactive). Further, the results for the viability decrease (inhibition) in [6] and in assay [7] were -4.8% (inactive) and -6.4% (inactive), respectively. The inhibition in assay [8] is 13.9% (inactive). The red/green cell ratio (normalised) in assay [9] is 0.85 (inactive). Also, the results for the normalised cell number in [9] (setting [10]) and in assay [9] (setting [11]) were 1.18 and 1, respectively.
`O=C(O)CCC(=O)Nc1ccc(S(=O)(=O)Nc2nccs2)cc1`: the insulin secretion stimulation in [1] is -2.6% (inactive). Also, the viability decrease in assay [2] was -3.7% (inactive). The tube area decrease in assay [3] is 21% (inactive). Moreover, the GLP1 secretion stimulation in [4] was -5.7% (inactive). The inhibition of viability in [5] is 2% (inactive). For the same molecule, the viability decrease (inhibition) in [6] is 40.3% (inactive); in [7] it was 9.45% (inactive). The inhibition in assay [8] is -5.92% (inactive). Further, the red/green cell ratio (normalised) in assay [9] is 1.01 (inactive). The figures for the normalised cell number in assay [9] (setting [10]) and in [9] (setting [11]) were 1.11 and 1.13, respectively.
With `CC1(C)OC(=O)NC1=O`, in [1], the insulin secretion stimulation is 0.6% (inactive). Further, in [2], the viability decrease was -28.6% (inactive). Also, the tube area decrease in assay [3] is 2.9% (inactive). In assay [4], the GLP1 secretion stimulation was -6.6% (inactive). For the same molecule, in [5], the inhibition of viability is 17.4% (inactive). The viability decrease (inhibition) is 11.1% (active) in assay [6] and -3.2% (inactive) in assay [7]. The inhibition in [8] is 10.2% (inactive). Also, in [9], the red/green cell ratio (normalised) is 1.18 (inactive). The values for the normalised cell number in assay [9] (setting [10]) and in assay [9] (setting [11]) were 1.2 and 1.41, respectively.
For `CCN(CCCc1ccccc1)CCCc1ccccc1`, the insulin secretion stimulation in assay [1] is 7.3% (inactive). For the same molecule, the viability decrease in assay [2] was -119% (inactive). The tube area decrease in [3] is 5.4% (inactive). Besides, the GLP1 secretion stimulation in assay [4] was 2.7% (inactive). For the same molecule, the inhibition of viability in assay [5] was 41.4% (inactive). The viability decrease (inhibition) in assay [6] is 44% (inactive); in assay [7], 60.1% (active). Besides, in assay [8], the inhibition is 7.45% (inactive). In assay [9], the red/green cell ratio (normalised) was 0.99 (inactive). Also, the normalised cell number in [9] (setting [10]) came out at 1.13; in assay [9] (setting [11]), 1.12.
`CCn1cc(C(=O)O)c(=O)c2cnc(N3CCCC3)nc21`: in [1], the insulin secretion stimulation was -0.4% (inactive). In addition, in assay [2], the viability decrease was -29.5% (inactive). The tube area decrease in [3] was 1.8% (inactive). Moreover, in assay [4], the GLP1 secretion stimulation was 1.2% (inactive). In addition, in assay [5], the inhibition of viability is 0% (inactive). The viability decrease (inhibition) in assay [6] was 11.2% (inactive); in [7], -1.2% (inactive). For the same molecule, the inhibition in assay [8] was 5.15% (inactive). In [9], the red/green cell ratio (normalised) was 0.88 (inactive). For the same molecule, the normalised cell number in [9] (setting [10]) was determined as 1; in assay [9] (setting [11]) it was 0.88.
`CCCCCCCCCCCCCCCCCCOCC(O)CO` (centres undefined): the insulin secretion stimulation in assay [1] was 1.3% (inactive). In addition, in [2], the viability decrease was -5.2% (inactive). For the same molecule, the tube area decrease in assay [3] is 7.6% (inactive). The GLP1 secretion stimulation in assay [4] was 30.1% (active). Further, the inhibition of viability in [5] was -10.7% (inactive). The viability decrease (inhibition) in [6] was 4.8% (inactive); in assay [7], -8.8% (inactive). In addition, the inhibition in [8] is -2.18% (inactive). For the same molecule, in [9], the red/green cell ratio (normalised) was 1 (inactive). Moreover, the normalised cell number in assay [9] (setting [10]) and in [9] (setting [11]) was 0.96 throughout.
Consider `CC1(C)S[C@@H]2[C@H](NC(=O)C(C(=O)O)c3ccccc3)C(=O)N2[C@H]1C(=O)O` (some centres undefined), for which the insulin secretion stimulation in assay [1] was -0.6% (inactive). In assay [2], the viability decrease was -17.4% (inactive). Further, the tube area decrease in assay [3] is -10.8% (inactive). The GLP1 secretion stimulation in [4] is -0.3% (inactive). Further, the inhibition of viability in [5] was -4.4% (inactive). For the same molecule, the viability decrease (inhibition) in [6] is -13% (inactive); in assay [7], -17.8% (inactive). Further, the inhibition in [8] was -9.55% (inactive). Besides, the red/green cell ratio (normalised) in assay [9] is 1.24 (inactive). Further, the normalised cell number in assay [9] (setting [10]) amounted to 0.99; in [9] (setting [11]) it was 1.23.
`CCOC(N)=O`: the insulin secretion stimulation in assay [1] was 0.8% (inactive). For the same molecule, the viability decrease in [2] was -12.6% (inactive). In addition, the tube area decrease in [3] is 14.2% (inactive). The GLP1 secretion stimulation in assay [4] is -2.3% (inactive). In addition, the inhibition of viability in [5] was 3.77% (inactive). Further, the values for the viability decrease (inhibition) in assay [6] and in assay [7] were 5.1% (inactive) and -11.6% (inactive), respectively. Further, the inhibition in assay [8] is -22.6% (inactive). Further, in [9], the red/green cell ratio (normalised) was 1.16 (inactive). The normalised cell number in assay [9] (setting [10]) is 0.95; in assay [9] (setting [11]) it was 1.1.
As to `C/C=C/c1ccc(OC)cc1`, in [1], the insulin secretion stimulation is 1.3% (inactive). The viability decrease in assay [2] was -5.7% (inactive). In [3], the tube area decrease is 6.2% (inactive). Moreover, the GLP1 secretion stimulation in [4] is -1.8% (inactive). Besides, in [5], the inhibition of viability was 10.8% (inactive). Besides, the figures for the viability decrease (inhibition) in [6] and in assay [7] were 20.9% (inactive) and -3.2% (inactive), respectively. The inhibition in assay [8] is 6.64% (inactive). The red/green cell ratio (normalised) in assay [9] was 1.24 (inactive). Also, the normalised cell number in [9] (setting [10]) worked out at 1.08; in assay [9] (setting [11]) it was 1.34.
